Screening data deposited in PubChem by The Scripps Research Institute Molecular Screening Center.
FBW7 act = activators of human E3 ligase FBW7 | AID 1259310 | normalized activity (activation), % at 26.1 µM | AlphaScreen FBW7–phospho-cyclin E peptide binding, activator screen | Q969H0 | 650,000 tested, 0.13% active; in the data active = normalized activity above about 1.9%;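 note: purified mutant Fbw7 with reduced substrate affinity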
MITF primary = blocks human microphthalmia-associated transcription factor; O75030; inhibition, % at 2.6 µM; AlphaScreen MITF homodimerization, bead proximity signal; 650,000 tested, 0.91% active; in the data active = inhibition above about 50%;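 note: 0% = vehicle wells with protein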
Target sequence (O75030 whole entry, looked up): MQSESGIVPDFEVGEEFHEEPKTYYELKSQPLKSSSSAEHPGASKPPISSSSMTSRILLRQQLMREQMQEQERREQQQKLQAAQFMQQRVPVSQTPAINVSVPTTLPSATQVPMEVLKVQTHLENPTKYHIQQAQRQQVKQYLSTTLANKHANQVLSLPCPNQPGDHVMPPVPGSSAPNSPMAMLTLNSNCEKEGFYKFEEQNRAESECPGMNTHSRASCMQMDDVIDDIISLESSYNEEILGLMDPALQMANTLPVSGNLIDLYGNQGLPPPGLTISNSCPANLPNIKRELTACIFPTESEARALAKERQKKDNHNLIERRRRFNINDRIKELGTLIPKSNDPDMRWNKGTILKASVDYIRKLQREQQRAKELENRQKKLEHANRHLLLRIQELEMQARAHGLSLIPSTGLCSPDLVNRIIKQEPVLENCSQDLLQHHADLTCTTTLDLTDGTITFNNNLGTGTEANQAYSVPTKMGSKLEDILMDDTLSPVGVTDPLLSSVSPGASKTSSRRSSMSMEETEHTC
TEAD-YAP inh = TEAD-YAP interaction inhibition. AID 1259422. inhibition, % at 9.12 µM. 640,000 tested, 1.4% active. HEK-TIYL cells, TEAD-Gal4/YAP UAS-luciferase luminescence; in the data active = inhibition above about 32%;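 note: 0% = median of test compound wells and 100% = reference inhibitor wells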
GPR151 activ = human GPR151 activation; PathHunter beta-arrestin GPR151 cells, luminescence; Q8TDV0; 650,000 tested, 1% active; activation, % at 11.2 µM; in the data active = activation above about 4.9%;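 note: 0% = median of compound wells and 100% = cells with positive control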
Starred values were filed as active, the others as inactive. Hits are enriched below; roughly 3.5% of the tested compounds scored in any of these assays.

SMILES	FBW7 act	MITF primary	TEAD-YAP inh	GPR151 activ
Cc1cc(S(=O)(=O)NCc2ccsc2)ccc1F	0.8	3.5	-1.1	2.5
CCCc1ccc(-c2ccc(C(=O)OCc3ccco3)cc2)nc1	-0.1	1.0	52.3*	-2.0
COCCCNc1nccn2c(-c3cccc(OC(F)(F)F)c3)cnc12	-0.5	19.6	39.7*	0.6
CC(C)c1ccc(/C=C2\C(=O)ON=C2c2ccccc2)cc1	-0.3	57.1*	-3.5	0.1
CC(=O)Oc1ccccc1C(=O)Nc1cccc(C(F)(F)F)c1	0.1	20.3	65.0*	-0.6
CN(C)c1ccc(/C=C(\C#N)c2nn(-c3ccccc3)c(N)c2C#N)cc1[N+](=O)[O-]	-0.1	7.5	-3.7	1.8
COc1ccc(OC)c(N/C=C/C(=O)c2ccccc2)c1	0.0	9.7	94.5*	-8.8
O=C1OC(c2ccc(Cl)c(Cl)c2)=N/C1=C\c1ccccc1	0.0	-3.7	4.6	0.9
COC(=O)c1c(N)sc(C(=O)NCCc2ccccc2)c1C	0.6	8.0	72.5*	-5.1
CCc1ccc(C(=O)COC(=O)c2ccccc2[N+](=O)[O-])cc1	0.7	12.6	54.7*	-2.2
Nc1ccccc1C(=O)NCCc1ccccc1	0.1	-5.8	62.7*	-5.4
COc1cc2nc(Nc3ccccc3)nc(Nc3ccccc3)c2cc1OC	0.0	-7.2	10.0	1.5
Cc1ccccc1C(=O)NC(=S)Nc1ccc(-c2nc3ncccc3o2)cc1	0.0	-16.5	-5.7	0.2
COc1cccc(CN2CCNC(=O)C2CC(=O)NC2CCC(O)CC2)c1OC (centres undefined)	0.2	13.8	10.2	0.3
Cc1ccc(S(=O)(=O)N2CCCCC2CCNC(=O)C(=O)NCCc2ccco2)cc1 (centres undefined)	0.1	5.0	47.3*	0.2
Fc1ccc2nc(Nc3nc(-c4ccccn4)cs3)sc2c1	-0.3	33.2	52.5*	1.7
COC(=O)c1sccc1NC(=O)c1cccc2c1SCCC2=O	-0.1	6.1	9.7	-0.8
CCN(CC)c1ccc(/C=C2/SC(=S)N(CCC(=O)OC)C2=O)cc1	0.1	16.3	61.6*	0.4
COc1ccc(-n2ncc3c(Nc4ccccc4SC)ncnc32)cc1	-0.2	-2.2	55.3*	0.9
O=C(NC1CCCC1)C1CCN(Cc2cc(Cl)ccc2O)CC1	0.4	28.5	-2.1	0.1
N#C/C(=C/c1ccc(C(=O)O)cc1)c1ccc(Cl)cc1	0.0	9.5	-6.4	-0.7
c1cc(Cn2ccnc2)cc(Nc2nccc(-c3cncc(N4CCOCC4)c3)n2)c1	-0.8	-4.7	87.3*	0.7
Cc1ccccc1N1CCN(Cc2cccnc2)CC1	0.0	28.2	15.2	2.8
CCOc1ccc2nc(N3CCC(C(=O)O)CC3)sc2c1	-0.3	-1.4	58.0*	0.8
CC(=O)Nc1ccc(NC(=O)Cn2cnc3c(cnn3C(C)(C)C)c2=O)cc1	4.0*	17.6	2.0	-0.3
SMILES	FBW7 act	MITF primary	TEAD-YAP inh	GPR151 activ
O=C(COC(=O)c1ccccc1[N+](=O)[O-])c1ccccc1Cl	0.1	11.8	33.9*	-1.5
Cc1ccc(-c2cncc(-c3cc(Nc4ncccn4)nc(C)n3)c2)cc1	0.1	42.2	0.6	-1.3
CCOC(=O)c1ccc(NC(=S)N2CCN(C(=O)OCC)CC2)cc1	-0.1	6.2	-6.7	0.1
COc1ccccc1C1C(C(N)=O)=C(C)Nc2nc(SCc3ccccc3Cl)nn21 (centres undefined)	0.5	11.7	-5.4	-0.3
CC(C)Oc1ccc(Br)cc1C(=O)N/N=C/c1ccco1	0.0	-1.9	38.5*	0.6
Cn1c(=O)c2c(nc3n2CC(C24CC5CC(CC(C5)C2)C4)=NN3)n(C)c1=O	0.2	18.5	8.5	-0.4
O=C(Nc1ccc(O)cc1)c1c(O)c2c([nH]c1=O)CCCC2	-0.1	4.0	68.3*	2.0
CCOC(=O)C1=C(C)Nc2nnnn2C1c1cc(Br)c(OC)c(OC)c1 (centres undefined)	0.9	2.8	53.4*	1.0
CCCc1ccc(-c2ccc(C(=O)OCC(C)CC)cc2)nc1 (centres undefined)	-0.1	7.2	-7.1	0.3
CC(C)(C)NC1=NC(C(F)(F)F)(C(F)(F)F)NC(=O)N1	0.7	-6.7	4.4	-0.3
COc1ccc(S(=O)(=O)Oc2ccc(C=O)cc2OC)cc1	0.1	7.0	47.1*	-0.7
CC[n+]1ccc(/C=C/c2ccc(N(C)C)cc2)cc1	-0.4	0.7	82.3*	1.5
CCOC(=O)C1=C(C)N(c2ccc(Br)cc2)C(=O)/C1=C\c1ccc(C(=O)O)cc1	-0.1	-7.0	-11.8	-1.0
CC1CCN(Cc2nnnn2CCCC(=O)NCCc2cscn2)CC1	0.1	5.6	14.2	1.9
Nc1cccc(-c2cnc3c(Nc4ccccc4)nccn23)c1	1.8	18.8	87.9*	-1.6
Cc1cccc(NC(=O)c2nc(S(C)(=O)=O)ncc2Cl)c1	0.2	7.1	-19.4	-1.0
O=[N+]([O-])c1cccc(C2SCCN2S(=O)(=O)c2ccc(I)cc2)c1 (centres undefined)	-0.1	3.3	-4.8	0.2
Cc1cc(C)cc(NC(=O)Nc2nnc(N3CCCCC3)s2)c1	0.0	-1.4	0.4	3.2
CC(c1ccccc1)N1COc2c(cc(Cl)c3cccnc23)C1 (centres undefined)	-1.1	64.0*	48.3*	1.6
COc1cc2nc(SCC(=O)Nc3ccc(F)cc3)n(Cc3ccco3)c(=O)c2cc1OC	0.0	11.1	2.9	1.2
CC(=O)Nc1ccc(S(=O)(=O)c2ccc([N+](=O)[O-])cc2)cc1	-0.1	-5.6	1.7	-1.6
COc1cc(Nc2nc(Nc3ccc(N4CCOCC4)cc3)ncc2C)cc(OC)c1OC	-0.3	1.9	66.3*	-0.4
CCc1c(C)sc(NC(=O)C2C3C=CC(C3)C2C(=O)O)c1C(=O)OC (centres undefined)	0.0	12.0	31.9*	-1.7
Cc1ccc(Nc2nc(-c3ccc(Br)cc3)cs2)cc1	0.3	10.8	-24.6	-1.8
CC(=O)NC12CC3CC(C1)CC(n1ncc(NCc4ccccc4)c(Cl)c1=O)(C3)C2	-0.1	1.6	-4.1	-0.2
COc1cc(-c2cc(C(=O)Nc3cc(C)[nH]n3)c3ccccc3n2)cc(OC)c1OC	-0.1	-4.5	32.9*	-0.4
Cc1ncc(CO)c2cc(C(N)=O)c(=Nc3ccc(C(F)(F)F)cc3)oc12	0.1	11.8	-1.6	-0.6
O=C1CCCN1CCCNc1nc2ncnc(Nc3ccc(N4CCOCC4)cc3)c2[nH]1	-0.1	17.1	37.7*	-2.3
CCOc1ccc(NC(=O)c2ccc(F)c(S(=O)(=O)NCc3ccccc3)c2)cc1	0.5	7.2	36.9*	-0.5
